Here are results for 20 molecules from ChEMBL document CHEMBL1961873, “Compounds: GSK PKIS; Assays: Nanosyn kinase panel” (2012).

SMILES strings stand for the structures.

Assay [1] concerns the target Tyrosine-protein kinase receptor UFO (Homo sapiens) (UniProt P30530). To be noted: at 1 µM.
For assay [2], the target named is Tyrosine-protein kinase Blk (Homo sapiens) (UniProt P51451). To be noted: at 0.1 µM.
The target is the same in assay [3]. To be noted: at 1 µM.
In assay [4] the target is T1, Cytoplasmic tyrosine-protein kinase BMX (Homo sapiens) (UniProt P51813).
T1 sequence (whole entry): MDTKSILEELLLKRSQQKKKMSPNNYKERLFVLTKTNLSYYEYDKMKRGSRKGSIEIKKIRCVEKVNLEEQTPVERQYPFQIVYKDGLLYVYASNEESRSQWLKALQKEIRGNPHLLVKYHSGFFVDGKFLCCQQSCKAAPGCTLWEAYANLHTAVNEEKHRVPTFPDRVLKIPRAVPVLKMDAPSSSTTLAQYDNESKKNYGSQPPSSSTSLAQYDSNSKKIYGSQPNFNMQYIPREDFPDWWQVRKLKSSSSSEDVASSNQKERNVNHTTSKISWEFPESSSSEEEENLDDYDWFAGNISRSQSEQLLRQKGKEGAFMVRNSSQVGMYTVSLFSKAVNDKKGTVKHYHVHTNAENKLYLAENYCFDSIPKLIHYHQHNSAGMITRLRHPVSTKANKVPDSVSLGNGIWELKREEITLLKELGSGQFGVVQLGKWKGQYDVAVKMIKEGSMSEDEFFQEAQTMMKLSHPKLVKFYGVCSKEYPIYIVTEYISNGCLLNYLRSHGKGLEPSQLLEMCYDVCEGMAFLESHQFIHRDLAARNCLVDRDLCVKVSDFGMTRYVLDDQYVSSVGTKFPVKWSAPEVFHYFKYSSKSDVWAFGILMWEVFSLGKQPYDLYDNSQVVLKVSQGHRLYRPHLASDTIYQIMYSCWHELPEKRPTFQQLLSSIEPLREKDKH
To be noted: at 0.1 µM.

For assay [5], the target named is T1, Cytoplasmic tyrosine-protein kinase BMX (Homo sapiens). To be noted: at 1 µM.
In assay [6] the target is Protein-tyrosine kinase 6 (Homo sapiens) (UniProt Q13882). To be noted: at 0.1 µM.
Chain of Protein-tyrosine kinase 6 (Homo sapiens) (Q13882 whole entry, looked up): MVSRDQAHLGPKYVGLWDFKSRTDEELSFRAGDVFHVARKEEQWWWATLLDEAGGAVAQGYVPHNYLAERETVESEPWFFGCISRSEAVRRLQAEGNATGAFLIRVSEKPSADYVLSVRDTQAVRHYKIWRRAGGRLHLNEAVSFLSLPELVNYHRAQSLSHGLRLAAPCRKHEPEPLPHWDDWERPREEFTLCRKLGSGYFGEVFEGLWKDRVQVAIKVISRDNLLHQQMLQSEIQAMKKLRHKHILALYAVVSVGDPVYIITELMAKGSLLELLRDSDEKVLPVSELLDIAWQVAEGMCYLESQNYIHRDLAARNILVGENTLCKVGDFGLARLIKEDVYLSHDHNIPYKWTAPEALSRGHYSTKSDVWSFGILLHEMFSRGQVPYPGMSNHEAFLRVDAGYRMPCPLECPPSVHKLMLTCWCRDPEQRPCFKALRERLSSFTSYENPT
The target is the same in assay [7]. Conditions: at 1 µM.
Assay [8] addresses Tyrosine-protein kinase BTK (Homo sapiens) (UniProt Q06187). Conditions: at 0.1 µM.
For assay [9] the target is unchanged. To be noted: at 1 µM.
For assay [10], the target named is Tyrosine-protein kinase CSK (Homo sapiens) (UniProt P41240). To be noted: at 0.1 µM.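 Also: value given is the averaged percent inhibition of CSK kinase activity, from the GSK PKIS kinase inhibitor set screening panel.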
Chain of Tyrosine-protein kinase CSK (Homo sapiens) (P41240 2-450 limits assumed): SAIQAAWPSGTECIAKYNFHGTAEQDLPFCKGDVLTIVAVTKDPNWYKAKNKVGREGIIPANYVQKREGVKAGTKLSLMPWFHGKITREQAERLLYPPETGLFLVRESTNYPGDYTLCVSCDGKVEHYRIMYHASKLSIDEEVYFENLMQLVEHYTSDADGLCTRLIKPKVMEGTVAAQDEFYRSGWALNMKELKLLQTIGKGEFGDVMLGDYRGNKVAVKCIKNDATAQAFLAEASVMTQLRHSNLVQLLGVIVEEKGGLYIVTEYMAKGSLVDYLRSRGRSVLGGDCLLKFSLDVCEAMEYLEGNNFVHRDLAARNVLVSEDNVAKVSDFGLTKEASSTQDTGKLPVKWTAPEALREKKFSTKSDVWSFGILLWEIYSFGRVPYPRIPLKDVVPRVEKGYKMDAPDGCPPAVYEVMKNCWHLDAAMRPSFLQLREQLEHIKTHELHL

Chain of Tyrosine-protein kinase Blk (Homo sapiens) (P51451 2-505 limits assumed): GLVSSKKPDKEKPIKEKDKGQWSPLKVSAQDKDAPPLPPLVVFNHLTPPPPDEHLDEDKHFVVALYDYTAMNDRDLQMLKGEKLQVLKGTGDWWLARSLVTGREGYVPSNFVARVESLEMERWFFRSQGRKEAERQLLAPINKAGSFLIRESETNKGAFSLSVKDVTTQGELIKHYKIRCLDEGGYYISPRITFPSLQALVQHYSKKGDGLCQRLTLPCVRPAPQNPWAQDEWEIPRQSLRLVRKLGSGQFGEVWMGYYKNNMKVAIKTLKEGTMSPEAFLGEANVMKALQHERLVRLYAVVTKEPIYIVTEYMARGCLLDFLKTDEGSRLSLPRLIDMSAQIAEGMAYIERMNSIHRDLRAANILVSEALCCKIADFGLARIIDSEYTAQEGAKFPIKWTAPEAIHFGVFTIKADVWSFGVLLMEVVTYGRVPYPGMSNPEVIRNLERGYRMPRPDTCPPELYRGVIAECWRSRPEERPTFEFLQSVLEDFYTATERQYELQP
Chain of Tyrosine-protein kinase BTK (Homo sapiens) (Q06187 whole entry): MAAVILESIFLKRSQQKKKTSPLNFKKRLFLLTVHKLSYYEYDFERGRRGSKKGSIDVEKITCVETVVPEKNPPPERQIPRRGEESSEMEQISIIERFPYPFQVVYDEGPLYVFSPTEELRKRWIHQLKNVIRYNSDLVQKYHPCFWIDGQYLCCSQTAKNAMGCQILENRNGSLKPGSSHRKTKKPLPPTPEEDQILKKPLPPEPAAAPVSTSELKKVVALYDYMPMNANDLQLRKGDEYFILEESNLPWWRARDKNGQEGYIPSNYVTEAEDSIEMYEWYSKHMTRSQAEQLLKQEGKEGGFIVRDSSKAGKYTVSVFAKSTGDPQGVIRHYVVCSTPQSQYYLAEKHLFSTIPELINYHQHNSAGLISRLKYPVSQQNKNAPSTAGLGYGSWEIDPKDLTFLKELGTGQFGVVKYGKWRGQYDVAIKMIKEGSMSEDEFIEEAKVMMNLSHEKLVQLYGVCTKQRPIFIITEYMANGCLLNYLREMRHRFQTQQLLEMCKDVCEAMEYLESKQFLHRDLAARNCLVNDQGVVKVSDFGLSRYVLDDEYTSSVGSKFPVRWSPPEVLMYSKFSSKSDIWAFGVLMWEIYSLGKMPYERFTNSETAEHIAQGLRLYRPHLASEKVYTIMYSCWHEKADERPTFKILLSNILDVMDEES
Chain of Tyrosine-protein kinase receptor UFO (Homo sapiens) (P30530 whole entry): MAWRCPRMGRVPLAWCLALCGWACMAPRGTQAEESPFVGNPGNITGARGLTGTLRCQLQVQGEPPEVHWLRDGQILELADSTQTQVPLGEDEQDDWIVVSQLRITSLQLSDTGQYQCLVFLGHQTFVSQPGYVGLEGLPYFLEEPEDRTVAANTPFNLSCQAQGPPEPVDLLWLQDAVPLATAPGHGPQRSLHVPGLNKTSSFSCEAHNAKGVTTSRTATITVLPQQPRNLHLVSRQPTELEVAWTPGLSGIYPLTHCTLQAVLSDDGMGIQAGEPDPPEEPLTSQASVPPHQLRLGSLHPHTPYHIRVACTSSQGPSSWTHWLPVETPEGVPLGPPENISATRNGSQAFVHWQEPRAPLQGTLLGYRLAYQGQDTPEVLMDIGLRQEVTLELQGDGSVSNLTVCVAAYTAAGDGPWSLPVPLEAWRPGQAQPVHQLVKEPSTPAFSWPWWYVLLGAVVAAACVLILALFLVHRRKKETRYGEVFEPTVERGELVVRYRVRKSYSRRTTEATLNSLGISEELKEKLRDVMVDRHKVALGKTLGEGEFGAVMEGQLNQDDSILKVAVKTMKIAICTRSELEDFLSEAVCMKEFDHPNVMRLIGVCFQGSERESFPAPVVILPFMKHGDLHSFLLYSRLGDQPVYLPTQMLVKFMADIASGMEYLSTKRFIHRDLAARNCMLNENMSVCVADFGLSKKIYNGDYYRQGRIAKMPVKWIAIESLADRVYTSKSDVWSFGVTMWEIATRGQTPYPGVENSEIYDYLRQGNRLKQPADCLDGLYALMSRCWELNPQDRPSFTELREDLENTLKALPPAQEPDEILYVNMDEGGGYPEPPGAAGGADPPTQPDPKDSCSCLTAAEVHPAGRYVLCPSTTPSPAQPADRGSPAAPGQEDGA

As for `CS(=O)(=O)CCNCc1nc(-c2ccc3ncnc(Nc4ccc(OCc5cccc(C(F)(F)F)c5)cc4)c3c2)cs1`, the inhibition is -2.54% in assay [1]; 1.22% in assay [2]; 4.48% in assay [3]; 3.48% in [4]; 5.73% in assay [5]; -0.74% in assay [6]. In addition, the inhibition in assay [7] is 1.75%; in assay [8], 0.43%; in assay [9], 1.66%; in [10] it was 3.59%.

On to `c1ccc(Nc2ncc(-c3ccccc3)o2)cc1`, for which the inhibition was -3.74% in assay [1]; 1.98% in assay [2]; 5.16% in assay [3]; 1.56% in assay [4]; 7.49% in assay [5]; 3.8% in assay [6]. Besides, the inhibition is 7.06% in [7], -0.11% in assay [8], 0.49% in assay [9] and 4.22% in assay [10].

Turning to `CS(=O)(=O)Nc1cccc(-c2ccc3c(NC(=O)C4CC4)n[nH]c3c2)c1`, the inhibition was 1.68% in assay [1]; 0.09% in [2]; 4.51% in assay [3]; 4.15% in assay [4]; 1.52% in assay [5]; -1.65% in assay [6]. For the same molecule, the inhibition in [7] was -2.5%; in assay [8], 0.45%; in [9], 1.66%; in assay [10], -2.14%.

Consider `CN(C)C(=O)O[C@@H]1CN[C@@H](C#Cc2cc3ncnc(Nc4ccc(OCc5cccc(F)c5)c(Cl)c4)c3s2)C1`, for which the inhibition in assay [1] was 2.48%; in assay [2], 2.22%; in assay [3] it was 3.83%; in assay [4] it was 1.11%; in assay [5], 3.41%; in [6], -0.15%. The inhibition in assay [7] was 2.41%; in assay [8], -0.22%; in [9], 1.84%; in assay [10] it was -1.53%.

Take `COC(=O)Nc1nc2cc(Oc3ccc(NC(=O)Nc4cccc(Br)c4)cc3)ccc2[nH]1`: the inhibition in assay [1] stood at 9.52%; in [2], 3.1%; in assay [3] it was 2.8%; in assay [4] it was 2.76%; in [5] it was 1.32%; in assay [6], 3.81%. In addition, the inhibition was 4.63% in [7], 1.15% in assay [8], 0.55% in assay [9] and 7.57% in assay [10].

On to `COc1cccc(-n2ncc3c(N/N=C/c4ccc(C)cc4)ncnc32)c1`, for which the inhibition in assay [1] was -6.6%; in assay [2], 3.17%; in assay [3] it was 7.15%; in [4], 5.21%; in assay [5], 10.6%; in assay [6], 3.4%. For the same molecule, the inhibition was 5.43% in [7], -0.28% in [8], 0.44% in [9] and 2.91% in assay [10].

For the molecule `O=C1Nc2ccc(-c3cccnc3)cc2C1=Cc1cc(Br)c(O)c(Br)c1`, the inhibition in assay [1] is -2.44%; in assay [2] it was 2.77%; in assay [3], 10.8%; in [4], -2.3%; in assay [5], 4.31%; in [6], 4.36%. The inhibition in assay [7] was determined as 10.7%; in assay [8] it was 0.22%; in [9], 1.61%; in assay [10], 4.14%.

Consider `COc1cc2ncn(-c3cc(OCc4ccccc4S(C)(=O)=O)c(C#N)s3)c2cc1OC`, for which the inhibition in [1] was determined as 43.5%; in assay [2], 16.6%; in [3], 72.3%; in [4] it was 1.45%; in assay [5] it was 33.1%; in [6] it was 4.42%. Moreover, the inhibition in assay [7] came to 9.89%; in [8] it was 1.87%; in assay [9], 11.8%; in assay [10], 7.28%.

As for `CN1CCN(C(=O)c2ccc(NC(=O)Nc3ccc(N(C)c4ccnc(Nc5ccc(CS(C)(=O)=O)cc5)n4)cc3)cc2)CC1`, the inhibition was 11.9% in assay [1]; 2.76% in assay [2]; 24.4% in [3]; 19.1% in assay [4]; 68% in [5]; -1.96% in assay [6]. Further, the inhibition in assay [7] is 13.5%; in [8] it was 1.59%; in [9] it was 16%; in assay [10] it was -1.19%.

For the molecule `Cc1ccc2c(c1)/C(=N/Nc1ccc(S(N)(=O)=O)cc1)C(=O)N2`, the inhibition in assay [1] was 2.86%; in [2], 0.29%; in [3] it was 11.2%; in assay [4], 1.94%; in [5], -0.8%; in [6], -3.49%. For the same molecule, the inhibition is -3.16% in assay [7], 0.42% in assay [8], 3.78% in assay [9] and -2.97% in assay [10].

Consider `N#Cc1c(NC(=O)c2ccccc2F)sc2c1CCCC2`, for which the inhibition in [1] is 2.38%; in assay [2] it was -0.71%; in [3] it was 0.42%; in assay [4], -1.17%; in assay [5], -1.62%; in assay [6], 0.56%. The inhibition is -1.93% in assay [7], 0.32% in assay [8], -0.23% in assay [9] and -1.65% in [10].

Consider `Cc1ccc(C(=O)NC2CC2)cc1-c1ccc2[nH]ncc2c1`, for which the inhibition in assay [1] was 6.55%; in [2] it was -1.8%; in assay [3], -1.6%; in [4] it was -2.64%; in [5] it was -6.39%; in assay [6], -2.14%. The inhibition in assay [7] is -3.93%; in assay [8] it was 0.06%; in assay [9], -1.33%.

On to `CCS(=O)(=O)c1ccc(OC)c(Nc2ncc(-c3cccc(OC)c3)o2)c1`, for which the inhibition in assay [1] is -1.98%; in [2] it was 10.4%; in assay [3], 64.3%; in assay [4] it was -2.1%; in assay [5], 25.9%; in assay [6], 6.68%. Further, the inhibition in assay [7] was 40.7%; in [8] it was 3.67%; in assay [9], 21.6%; in assay [10] it was -0.51%.

In the case of `CCn1c(-c2nonc2N)nc2ccc(F)cc21`, the inhibition is -5.29% in assay [1]; 3.96% in assay [2]; 4.5% in assay [3]; 5.08% in assay [4]; 6.05% in assay [5]; 4.83% in [6]. Moreover, the inhibition in assay [7] was 8.38%; in [8], 0.19%; in assay [9] it was -0.49%; in [10], 5.53%.

With `Nc1nccc(-c2c(-c3ccc(F)cc3)ncn2CCCN2CCOCC2)n1`, the inhibition came out at 2.93% in assay [2]; 5.42% in assay [3]; 3.6% in assay [4]; 2.77% in assay [5]; 4.81% in [6]; 10.8% in assay [7]. For the same molecule, the inhibition in assay [8] is -0.92%; in assay [9], -0.14%; in assay [10] it was 2.1%.

In the case of `COc1cc2ncnc(Nc3ccc(C)c(O)c3)c2cc1OC`, the inhibition was determined as 7.68% in assay [2]; 49% in assay [3]; 6.28% in assay [4]; 13% in [5]; 17.5% in assay [6]; 65.5% in assay [7]. In addition, the results for the inhibition in assay [8], in assay [9] and in [10] were 0.81%, 15.9% and 5.1%, respectively.

With `Cc1ccc2c(-c3ccnc(Nc4cccc(C(F)(F)F)c4)n3)c(-c3ccccc3)nn2n1`, the inhibition was -3.9% in assay [1]; 12.4% in assay [2]; 68.1% in assay [3]; 7.21% in [4]; 38.2% in assay [5]; 15.5% in [6]. The inhibition in assay [7] came out at 70.9%; in [8] it was 0.51%; in [9] it was 5.18%; in assay [10], 4.63%.

For `Cc1ccc(NC(=O)CC2CC2)cc1-c1ccc(C(=O)NCC2CC2)cc1`, the inhibition in assay [1] is -1.55%; in assay [2] it was 2.42%; in assay [3] it was 2.73%; in assay [4], 1.08%; in assay [5] it was 5.01%; in assay [6], 4.58%. Moreover, the inhibition was 5.79% in assay [7], 1.4% in [8], 2.39% in assay [9] and 4.41% in [10].

For `CN(C)C(=O)O[C@H]1CN[C@H](C#Cc2cc3ncnc(Nc4ccc(OCc5cccc(F)c5)c(Cl)c4)c3s2)C1`, the inhibition in assay [1] was -1.68%; in assay [2], 2.47%; in assay [3], 4.23%; in assay [4], -3.39%; in assay [5], 3.3%; in assay [6] it was 5.52%. Also, the inhibition in [7] was 4.14%; in assay [8] it was -1.08%; in [9], 0.74%; in assay [10], 0.6%.

Consider `COC(=O)c1cncc(/C=C/c2c(C)cc(O)cc2C)c1`, for which the inhibition in assay [1] was -5.3%; in assay [2], 3.73%; in assay [3] it was 13.6%; in assay [4], 4.1%; in assay [5], 29.6%; in assay [6] it was 11.4%. In addition, the inhibition came out at 50.2% in [7], 1.9% in assay [8], 2.92% in [9] and 4.04% in assay [10].
